# Data from the supplement of paper PMC11417369.
# The full ranking holds about 25,000 sequences; the median of “ln(normalized median fluorescence intensity)” is about 9.3, and the highest 2% start at about 10. The full list was thinned out, with the highest values kept by preference.
# Test system: PF3D7_0420300 AP2 domain 1 (GST-tagged)
# Experiment: gcPBM binding intensity (ln(normalized median fluorescence intensity)); higher = stronger DNA binding
# Method in brief: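 Binding intensity values are the highest Masliner-normalised natural-log median intensity among replicate spots of either probe orientation. The binding step lasted 1 h in 1× PBS with 1% milk, 0.2 mg/ml BSA, 0.5% salmon testes DNA and 0.03% Triton X-100, using GST-tagged P. falciparum DNA-binding domains expressed in E. coli on an Agilent 4 × 180k array of primer-extended double-stranded 36-bp intergenic genomic probes plus negative controls. Alexa488 anti-GST antibody and a 488 nm scan detected bound protein.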
row,Sequence,gcPBM binding intensity (ln)
1,AAAAAAAAAAAACACACACACACATACCCATACATA [CACACA_site5575],10.1
2,AATATATATATATGTACACACTCCAATACATATACA [CACACA_site2682],9.42
3,TATATTTATTATAACACACACATATAAATATTATAG [CACACA_site6726],9.67
4,AACAGACAGAAACACACACACATATATATATATATA [CACACA_site3394],9.81
5,AGTATAAAAATAAGCACACACACAAATATATATTTA [CACACA_site923],10.2
6,ATCAAAAGAAAACACACACACATACAGATATATATA [CACACA_site5974],10.2
7,TATATATATTGTTATTGTACACAAATATAGGAAATA [XGTACX_site7110],9.23
8,AAAAAAAAATATATAAACACACATATTTATATACAC [GTGCAC_negctrl_site545],9.61
9,ATTTGGCATAGACACACACACACACGCACGCACATA [CACACA_site6424],10.4
10,TACATATACAGACACACACACACACCCCCACAAAAA [CACACA_site495],10.3
11,CACTAAAAGAAACACACACACACACCCATATATATA [CACACA_site4151],10.2
12,CACACCCACAGACACACACACACATATATATATATA [CACACA_site363],10.2
13,GTACATATAAATATTACACACATTTTCATTTTTAAC [CACACA_site1986],9.56
14,TAAAAAAAAATATATAAACACACATATTTATATACA [CACACA_site8469],9.36
15,CATACAGATATATATACACACATACAGATAAATACA [CACACA_site4592],9.83
16,AAAAAAAAAACAAATACACACGCACCCAAAAAAAAA [CACACA_site8166],9.81
17,TAAATATATAAATACACACACATACACAAAAAAAAA [CACACA_site5890],10.1
18,TAAATAAAAAAACACACACACATATATATATATATA [CACACA_site2269],9.94
19,TAAAAAAGTTATATTACACACTTTATTGGTTAACTT [CACACA_site653],9.35
20,ATATATATGGAAACAGTGCAATACATATATATATAT,9.71
21,AATATAATATAATGCACACATAAACAAAAAAAAAAT [CACACA_site1304],9.89
22,AACATTATAAGACACACACACACATATATATATATA [CACACA_site8259],10.1
23,TAGTGTATGATAATATGTACATACATTTATATAATA [XGTACX_site6330],9.11

row,Sequence,gcPBM binding intensity (ln)
1,TATACCTATAAATACACACACATATAAATAAATATA [CACACA_site6153],9.99
2,AAAAAACAGACATACACACACACACCCATATATATA [CACACA_site3392],10.2
3,ATAAAAAGGAGACACACACACACACGCATATTTATA [CACACA_site6551],10.3
4,AAAAAACACCCATACACACACACACCGATATATATA [CACACA_site5808],10.2
5,AATAAAAAAGAATATACACACATAAATATAAAATAT [CACACA_site683],9.9
6,TACATATAAAAGTACACACACACACCCATATATATA [CACACA_site941],10.2
7,TGTTTATATAATATTCTACACACCAACAACAAACAT [CACACA_site8087],9.74
8,TTGATTTATATTTAATGTACATTTTTACAGAAAATT [XGTACX_site2747],8.93
9,TTATAAAATAAACTTACACACATGAAATATTATATT [CACACA_site1945],9.49
10,CAAAAGGATATGCACACACACACACGGATATTTATA [CACACA_site7099],10.2
11,AATACATACACAAATACACACACAAATACATACACA [CACACA_site8134],10.1
12,GGCAAATTTATTATACCCACATACATACATACATAC [XGTACX_negctrl_site186],9.24
13,GCTATAAATACAGACGCACACATATACATACAGATA [CACACA_site5778],9.49
14,TATATAAATATTCGTAGTACAATACAATTATAAGTA [XGTACX_site3068],9.15
15,ATATTATATATATACACACACACATGCATGCACCTA [CACACA_site106],10.2
16,GCACAAATATATATATATATATATATATATATATAT [GTGCAC_negctrl_site661],9.06
17,TATATATACATATACACACACACACCGATATATATA [CACACA_site8706],10.2
18,ATTTATATATATCATACACACTAATATGTATATTAT [CACACA_site5816],9.42
19,TATATATTAAACTTTGCACACATAATTTAACTACAA [CACACA_site3440],9.4
20,AAAAAAATTCTGACTTGTACATATAAAATTTACAAA [XGTACX_site4408],8.78
21,TACACAAGCGGACACACACACATATATATATATATA [CACACA_site4832],9.81
22,AATATAATATAATATAGTACGTAAAAATATTATACA [XGTACX_site2170],9.47
23,ATTATGCACAGACACACACACACACTACTAAAAAAT [CACACA_site7252],10.1
